Among all 350,000 compounds or so, about 2,400 (0.69%) were called active. Cut-off read from the data, not from the text of the source: active = inhibition above about 41%; inconclusive = no clear call, values can overlap the other calls; inactive = below that. What follows is part of a selection rich in actives, with near analogues and random picks from the rest.
Experiment: blockers of LMP1-induced NF-kB reporter signal – cell-based, luminescence, single point, primary screen (AID 504558);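 note: 0% = neutral control wells and 100% = reference inhibitor control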
Settings: LMP1-induced NF-kappaB luciferase reporter cells, at 12.5 µM, active compounds read high

Row | SMILES | inhibition
1 | CCCCCC(=O)N1C[C@H](O)[C@@H](n2cc(COC(=O)c3ccccc3)nn2)C[C@@H]1c1ccc(C)cc1 | -2.09% (inactive)
2 | CCNC(=S)N1CCN(c2ncccn2)CC1 | -18.8% (inactive)
3 | Cc1ccccc1-c1ccc2c(c1)O[C@@H](CN(C)Cc1ccc(C(=O)O)cc1)[C@@H](C)CN([C@H](C)CO)S2(=O)=O | 1.79% (inactive)
4 | O=C(Cc1ccccc1)N1N=C(c2ccncc2)CC1(O)C(F)(F)F (configuration not stated) | 4.93% (inactive)
5 | CNC(=S)Nc1ccc([N+](=O)[O-])cc1 | -10.6% (inactive)
6 | COCCCn1c(C(=O)NC2CCCCC2)cc2c(=O)n3cccc(C)c3nc21 | 1.22% (inactive)
7 | COc1ncnc2c1ncn2CCCNCCN1CCOCC1 | -1.37% (inactive)
8 | O=C1c2ccccc2C(O)N1Cc1ccccc1Cl (configuration not stated) | -5.54% (inactive)
9 | Oc1ccc(N2CCN(C(=S)NCc3ccccc3)CC2)cc1 | 50.7% (active)
10 | COc1ccc(NS(=O)(=O)c2ccc(NC(=S)NC(=O)/C=C/c3ccc(C)cc3)cc2)nn1 | -1.1% (inactive)
11 | CCN(CC)C(=O)C1=C(C)N(Cc2ccc(F)cc2)C(=O)C(CC(=O)NC2CCCC2)C1 (configuration not stated) | 5.32% (inactive)
12 | CCOc1cc(/C=N/NC(=O)c2c(C)nc3ccc(Cl)cn23)ccc1O | -8.3% (inactive)
13 | CC(CN1CCOCC1)OC(=O)c1ccc(Cl)cc1Cl (configuration not stated) | -3.67% (inactive)
14 | CCOc1ccc(S(=O)(=O)NCCC(=O)NNC(=O)c2ccc(F)cc2)cc1 | -8.7% (inactive)
15 | COCCCn1c(=O)/c(=C/c2ccccc2OC(C)C)s/c1=C(\C#N)C(=O)Nc1ccc(C(=O)O)cc1 | 4.37% (inactive)
16 | C[C@@H]1CN([C@H](C)CO)S(=O)(=O)c2ccc(C#C[C@@H](C)O)cc2O[C@@H]1CN(C)Cc1ccc(-c2ccccc2)cc1 | -5.47% (inactive)
17 | c1ccc(C(=NNc2nc3ccccc3s2)c2ccccn2)cc1 | 79.1% (active)
18 | COc1cc(CNC2CCCC2)c(Br)cc1OCc1ccccc1 | -15.5% (inactive)
19 | COC(=O)Cc1[nH]n(-c2nc3ccccc3s2)c(=O)c1C(C)=Nc1ccc(OC)cc1 | 59.5% (active)
20 | Cc1cc(=O)cc(C)[nH]1 | -6.47% (inactive)
21 | Cc1nc(N)nc(SCc2ccc([N+](=O)[O-])cc2)c1N | 50.3% (active)
22 | CCOc1ccc(S(=O)(=O)N2CCN(C(=S)NCC3CCCO3)CC2)cc1 (configuration not stated) | -0.069% (inactive)

Row | SMILES | inhibition
23 | COc1ccc(-c2ccc(CN3C(CC(C)C)C(=O)N(Cc4cn(CC5CCCCC5)nn4)CCS3(=O)=O)cc2)cc1 (configuration not stated) | 17.4% (inactive)
24 | O=S1(=O)CCN(Cc2ccccc2)CC1 | 0.572% (inactive)
25 | CC1(C)C2CCC1(C)C(OC(=O)c1ccc(O)cc1)C2 (configuration not stated) | -2.13% (inactive)
26 | COc1ccc(S(=O)(=O)N2CCN(C(=S)NCC3CCCO3)CC2)cc1OC (configuration not stated) | 74.2% (active)
27 | COC(=O)c1sc(NC(=O)c2ccc(OC)cc2OC)nc1C | 56.8% (active)
28 | O=C(CCn1ccc([N+](=O)[O-])n1)Nc1nccs1 | -2.16% (inactive)
29 | COC(=O)[C@@]1(C)[C@H]2C(=O)N(Cc3ccccc3)C(=O)[C@H]2[C@H]2CN=C(SCC3CC3)N21 | -0.447% (inactive)
30 | CCCCCCc1cc2cc(-c3nnc(-c4ccccc4)o3)c(=O)oc2cc1O | 52% (active)
31 | CC(=O)Nc1ccc2nc(NC(=O)CS(=O)(=O)c3ccc(F)cc3)sc2c1 | -1.73% (inactive)
32 | O=C1CCC(=O)N1CCC(=O)N(C(=O)NC1CCCCC1)C1CCCCC1 | -0.58% (inactive)
33 | CC1=C(C(=O)N2CCOCC2)CC(CC(=O)NCc2ccco2)C(=O)N1Cc1ccc(F)cc1 (configuration not stated) | 3.55% (inactive)
34 | COCCNC(=O)CSc1nc(N)c(NC(=O)c2ccco2)c(=O)[nH]1 | 2.34% (inactive)
35 | Cc1ccc(C(=O)OCC(=O)NC2CCCCCCC2)cc1C | 7.43% (inactive)
36 | O=C(Nc1cccc2ccccc12)NC1CC1 | -3.72% (inactive)
37 | O=C(C1=C[C@H](c2ccc(C(F)(F)F)cc2)C[C@H](OCc2ccc(CO)cc2)O1)N1CCN(Cc2ccccc2)CC1 | -10.6% (inactive)
38 | CCOC(=O)/C(=C\c1ccc([N+](=O)[O-])cc1)C(=O)c1cc(C(C)=O)c(Nc2ccccc2)s1 | 55.7% (active)
39 | O=C1[C@H]2[C@@H](c3ccc(C(F)(F)F)cc3)N[C@]3(CCCN(Cc4ccc(Br)cc4)C3=O)[C@H]2C(=O)N1Cc1ccccc1 | -24.7% (inactive)
40 | C[C@@H]1CN([C@@H](C)CO)C(=O)c2c(c3ccccc3n2C)-c2ccccc2CO[C@H]1CN(C)C(=O)C1CC1 | -4.84% (inactive)
41 | O=C(C1CC1)N1N=C(c2ccc(Br)cc2)CC1(O)C(F)(F)F (configuration not stated) | 48.3% (active)
42 | CC(=NNC(=S)N1CCCCCC1)c1ccccn1 | 91.7% (active)
43 | C=CCOc1ccccc1CNn1c(C)n[nH]c1=S | -1.28% (inactive)
44 | Cc1ccnc(NC(=O)Cn2ccc([N+](=O)[O-])n2)c1 | 53.9% (active)

Row | SMILES | inhibition
45 | O=C(c1cc(-c2ccc(O)cc2)on1)N1CCOCC1 | 12% (inactive)
46 | Cc1nc2ccccn2c(=O)c1NC(=O)c1ccc(Br)o1 | 1.95% (inactive)
47 | CC[C@]1(C(=O)OC)[C@H]2C(=O)N(Cc3ccccc3)C(=O)[C@H]2[C@H]2CN=C(SCc3ccc(Cl)cc3)N21 | 87.9% (active)
48 | CSc1ncnc2c1ncn2CCCNCC1CCCCC1 | 3.66% (inactive)
49 | O=C(O)C(=Cc1ccc([N+](=O)[O-])cc1)CCc1ccccc1 | 2.53% (inactive)
50 | CC1=C(C(=O)N2CCOCC2)CC(CC(=O)NCCN2CCOCC2)C(=O)N1CCC1=CCCCC1 (configuration not stated) | 6.89% (inactive)
51 | C[C@H]1CN([C@@H](C)CO)S(=O)(=O)c2ccc(-c3cccc(F)c3)cc2O[C@@H]1CN(C)C | -3.16% (inactive)
52 | CC1=C(C(=O)N2CCOCC2)CC(CC(=O)NCC2CCCCC2)C(=O)N1Cc1ccc(F)cc1 (configuration not stated) | -0.637% (inactive)
53 | C[C@H]1CN([C@@H](C)CO)C(=O)c2cc(-c3ccccc3F)cnc2O[C@H]1CN(C)C(=O)C1CCOCC1 | -4.67% (inactive)
54 | COc1cc2ccccc2cc1C(=O)Nc1ccccc1C | -76.9% (inactive)
55 | O=C(C1=C[C@H](c2coc3ccccc3c2=O)C[C@H](OCc2ccc(CO)cc2)O1)N1CCN(Cc2ccccc2)CC1 | 72.5% (active)
56 | O=C(c1ccc(N2CCCC2=O)cc1)N1CCN(c2ccc(C(F)(F)F)cc2[N+](=O)[O-])CC1 | 5.85% (inactive)
57 | O=C(O)CCCCCNc1ncnc2ccc(Br)cc12 | 3.15% (inactive)
58 | CN1OC[C@@H]2CN[C@H](c3ccc(-c4ccccc4)cc3)C[C@@H]21 | -14.4% (inactive)
59 | CCOc1ccc(N/C=C/C(=O)c2cc(OC)c(OC)c(OC)c2)cc1 | -9.23% (inactive)
60 | Fc1ccc2[nH]c3c(N4CCSCC4)ncnc3c2c1 | 53.7% (active)
61 | NC(=O)CSc1nnc(-c2cccc(S(=O)(=O)N3CCOCC3)c2)o1 | 1.36% (inactive)
62 | COc1ccc(CN2C(=O)C(CC(=O)NC3CCCCC3)CC(C(=O)N3CCOCC3)=C2C)cc1 (configuration not stated) | 1.44% (inactive)
63 | COc1ccc(C2=NOC(COC(=O)c3ccc4ccccc4n3)C2)cc1 (configuration not stated) | 3.2% (inactive)
64 | COc1cc(SC)ccc1C(=O)Nc1nc(C)cs1 | 77% (active)
65 | CC1(C)CN(Cc2cccnc2)C(=O)[C@H]1CC(=O)Nc1ccc(Br)cc1 | -4.33% (inactive)
66 | Cc1ccc(C(=O)Nc2sc(Cc3ccc4c(c3)OCO4)c(C)c2C(N)=O)cc1 | 81% (active)

Row | SMILES | inhibition
67 | CCN1C(=O)[C@H]2[C@@H](c3ccc(C(F)(F)F)cc3)N[C@]3(CCCN(Cc4ccc(Br)cc4)C3=O)[C@H]2C1=O | 33.7% (inactive)
68 | COc1ccc(NC(=O)CN(C)C(=O)c2cc(C)oc2C)cc1 | -4.83% (inactive)
69 | COc1cc2ccccc2cc1C(=O)N1CCOCC1 | 25.1% (inactive)
70 | Cc1ccc([C@H]2C[C@H](O)[C@@H](n3cc(COC(=O)c4ccccc4)nn3)CN2CC2CCCCC2)cc1 | 4.84% (inactive)
71 | COC(=O)c1[nH]c2cccc(C)c2c1NC(=O)CN1CCCc2ccccc21 | 87.4% (active)
72 | COc1ccc(CCNC(=O)C2CCCN2C(=O)Nc2ccccc2)cc1OC (configuration not stated) | -0.848% (inactive)
73 | Cc1cc(C)n(-c2c(F)c(F)c(COC(=O)c3ccccc3)c(F)c2F)n1 | -9.15% (inactive)
74 | N#Cc1ccc(OCC(=O)Nc2nc(-c3ccccn3)cs2)cc1 | 23.6% (inactive)
75 | C[C@H](O)[C@@H]1C(=O)N2CCc3c([nH]c4ccccc34)[C@@H]2C[C@@H]1N(C)C(=O)Nc1ccc(F)cc1 | 3.72% (inactive)
76 | CNC(=O)c1csc(-c2ccccc2)n1 | 6.33% (inactive)
77 | COc1ccc(OC)c(C(=O)NC2CCCc3c2cnn3-c2cc(C)cc(C)c2)c1 (configuration not stated) | -16.3% (inactive)
78 | Cc1ccc2cccc([N+](=O)[O-])c2n1 | 7.19% (inactive)
79 | Cc1nc2ccccc2nc1CC(O)(c1ccccc1)c1ccccc1 | -2.04% (inactive)
80 | Cc1cccc(S(=O)(=O)N(C)C[C@H]2OCc3cnnn3CCCC(=O)N([C@@H](C)CO)C[C@H]2C)c1 | 2.93% (inactive)
81 | Cc1ccc(S(=O)(=O)N2C[C@H]3n4c(=O)ccc(=O)n4C[C@H](OC(=O)NC4CCCC4)[C@@]3(O)C2)cc1 | 0.795% (inactive)
82 | CC1C(=O)N(Cc2cn(CC3CCCCC3)nn2)CCS(=O)(=O)N1Cc1ccc(-c2cccc(N(C)C)c2)cc1 (configuration not stated) | 6.34% (inactive)
83 | CCOc1ccc(-c2cc(C(=O)N/N=C/c3ccc(O)cc3)c3ccccc3n2)cc1 | 58.2% (active)
84 | Cc1cc(C)n(-c2nnc(N3CCN(c4ccccc4)CC3)nn2)n1 | -13.2% (inactive)
85 | COc1cc(C(=O)OCCCN2CCOCC2)cc(OC)c1OC | 1.26% (inactive)
86 | CCCn1c(N)c(C(=O)CSc2nnc(Cc3cccs3)n2C2CC2)c(=O)[nH]c1=O | 0.699% (inactive)
87 | CCCN=C1N(C)C[C@@H]2[C@@H]3C(=O)N(Cc4ccccc4)C(=O)[C@@H]3[C@](C)(C(=O)OC)N12 | -3.21% (inactive)

Source: PubChem BioAssay AID504558 (Broad Institute, 2011)
